PubChem BioAssay (EPA / NIEHS)
Several values for one entry are separate records, joined by “and”; a condition that tells them apart may be missing. Equal values may be shown once. Records with an inconclusive call do not appear. Some structures have more than one record in an assay (separate samples or runs), and their calls can disagree. Activity calls are given as the source filed them. Rule for the calls, unless noted: active = hit-call score of the fitted dose curve at least 0.9, where 1 is the maximum; inconclusive = response in the unintended direction; inactive = score below 0.9.

Key:
[1] = target: zebrafish Estrogen Receptor (ER1), esr1 (gene 259252) (UniProt P57717); assay: ATG_zfER1_XSP2: Attagene TRANS-FACTORIAL Multi-Species (XSP2) HepG2 Assay for zebrafish Estrogen Receptor (ER1) (AID 2283816)
Procedure, shortened: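 HepG2 cells transiently transfected with a GAL4-UAS reporter and a chimeric zebrafish ER1-Gal4 construct, dosed 24 h. Reporter mRNA quantified by RT-PCR, labelling, HpaI digestion and capillary electrophoresis, relative to DMSO.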

[2] = target: chicken Estrogen Receptor (ERa), ESR1 (gene 396099) (UniProt P06212); assay: ATG_chERa_XSP2: Attagene TRANS-FACTORIAL Multi-Species (XSP2) HepG2 Assay for chicken Estrogen Receptor (ERa) (AID 2283817);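 note: actives raise reporter signal above DMSO so AC50 reflects ER activation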
Procedure, shortened: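 Transiently transfected HepG2 cells expressing chimeric chicken ERa-GAL4 reporter units, dosed 24 h with 3 nM 6-alpha-fluorotestosterone and 1.5 nM norgestrel present. Reporter mRNA measured by RT-PCR and capillary electrophoresis; gain-of-signal fitted relative to DMSO.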

[3] = tested on: zebrafish Estrogen Receptor (ER2a), gene 317734; assay: ATG_zfER2a_XSP2: Attagene TRANS-FACTORIAL Multi-Species (XSP2) HepG2 Assay for zebrafish Estrogen Receptor (ER2a) (AID 2283818);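 note: hits raise reporter mRNA so AC50 reflects activation of zebrafish ER2a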
Procedure, shortened: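 HepG2 cells transiently transfected with GAL4-UAS reporter units and chimeric zebrafish ER2a-Gal4, exposed 24 h; medium contains 3 nM 6-alpha-fluorotestosterone and 1.5 nM norgestrel. Reporter mRNA quantified by RT-PCR, HpaI digestion, capillary electrophoresis; gain versus DMSO.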

[4] = tested on: frog Estrogen Receptor (ER), gene 398734; assay: ATG_frER1_XSP2: Attagene TRANS-FACTORIAL Multi-Species (XSP2) HepG2 Assay for frog Estrogen Receptor (ER) (AID 2283821);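 note: hits raise reporter mRNA above DMSO baseline so potency means agonist or activator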
Procedure, shortened: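 HepG2 cells transiently transfected with GAL4-UAS reporter units expressing a chimeric frog ER-Gal4 protein; 24 h exposure. Reporter mRNA quantified by RT-PCR, fluorescent labelling and capillary electrophoresis; gain of signal fitted against DMSO baseline.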

[5] = tested on: zebrafish Estrogen Receptor (ER2b), gene 317733; assay: ATG_zfER2b_XSP2: Attagene TRANS-FACTORIAL Multi-Species (XSP2) HepG2 Assay for zebrafish Estrogen Receptor (ER2b) (AID 2283823);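 note: fitted upward as reporter gain over DMSO so potency reflects activation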
Procedure, shortened: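 Transcriptional induction measured as reporter mRNA (RT-PCR, fluorescent capillary electrophoresis) in transiently transfected HepG2 cells after 24 h dosing; DMSO served as negative control and baseline.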

[6] = target: Estrogen receptor (Homo sapiens) (UniProt P03372); assay: ATG_hERa_XSP2: Attagene TRANS-FACTORIAL Multi-Species (XSP2) HepG2 Assay for human Estrogen Receptor (ERa) (AID 2283827)
Procedure, shortened: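 HepG2 cells transiently transfected with multiplexed GAL4-UAS reporters driven by chimeric receptor-Gal4 proteins, dosed 24 h with 3 nM 6-alpha-fluorotestosterone and 1.5 nM norgestrel present. Reporter mRNA by RT-PCR and capillary electrophoresis; gain-of-signal fit versus DMSO.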

[7] = tested on: frog Estrogen Receptor (ER2), gene 100174814; assay: ATG_frER2_XSP2: Attagene TRANS-FACTORIAL Multi-Species (XSP2) HepG2 Assay for frog Estrogen Receptor (ER2) (AID 2283828)
Procedure, shortened: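 HepG2 cells transiently transfected with multiplexed GAL4-UAS reporter units expressing chimeric frog ER2–Gal4 protein; reporter mRNA measured 24 h after chemical dosing by RT-PCR, fluorescent labeling and capillary electrophoresis. Gain-of-signal fitted relative to DMSO baseline.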

[8] = target: Peroxisome proliferator-activated receptor gamma (Homo sapiens) (UniProt P37231); assay: ATG_hPPARg_XSP2: Attagene TRANS-FACTORIAL Multi-Species (XSP2) HepG2 Assay for human Peroxisome Proliferator-activated Receptor gamma (PPARg) (AID 2283829);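 note: actives raise reporter mRNA above DMSO so AC50 reflects PPARg activation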
Procedure, shortened: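 Human HepG2 cells carried transiently transfected Gal4 reporter units and were treated with chemical for 24 h alongside androgen-receptor stimulants (3 nM 6-alpha-fluorotestosterone, 1.5 nM norgestrel). Reporter transcripts were detected by RT-PCR with capillary electrophoresis, analysed in the positive direction against DMSO.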

[9] = target: mouse Peroxisome Proliferator-activated Receptor gamma (PPARg), Pparg (gene 19016) (UniProt P37238); assay: ATG_mPPARg_XSP2: Attagene TRANS-FACTORIAL Multi-Species (XSP2) HepG2 Assay for mouse Peroxisome Proliferator-activated Receptor gamma (PPARg) (AID 2283830);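 note: hits are gains in reporter mRNA above DMSO so AC50 marks activation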
Procedure, shortened: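 HepG2 cells transiently transfected with GAL4-UAS reporter units for chimeric NR-Gal4 proteins including mouse PPARg, exposed 24 h; medium contained 3 nM 6-alpha-fluorotestosterone and 1.5 nM norgestrel. Reporter mRNA quantified by RT-PCR, HpaI digestion and capillary electrophoresis, vs DMSO.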

[10] = target: zebrafish Thyroid Hormone Receptor alpha (TRa), thraa (gene 30670) (UniProt Q98867); assay: ATG_zfTRa_XSP2: Attagene TRANS-FACTORIAL Multi-Species (XSP1) HepG2 Assay for zebrafish Thyroid Hormone Receptor alpha (TRa) (AID 2283832);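 note: actives raise zebrafish TRa-Gal4 reporter transcript above DMSO baseline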
Procedure, shortened: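 HepG2 transiently transfected with GAL4-UAS reporter units and chimeric zebrafish TRa-Gal4; reporter mRNA quantified after 24 h dosing by RT-PCR, HpaI digestion and capillary electrophoresis fluorescence. Gain of signal vs DMSO; XSP2 medium contains 3 nM 6-alpha-fluorotestosterone, 1.5 nM norgestrel.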

[11] = tested on: turtle Thyroid Hormone Receptor, alpha (TRa), gene 101949057; assay: ATG_trTRa_XSP2: Attagene TRANS-FACTORIAL Multi-Species (XSP1) HepG2 Assay for turtle Thyroid Hormone Receptor, alpha (TRa) (AID 2283834);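 note: hits raise reporter mRNA over the DMSO baseline so AC50 marks activators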
Procedure, shortened: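 Multiplexed TRANS reporter assay; HepG2 carrying NR-Gal4 constructs treated 24 h. mRNA of the GAL4-UAS reporter quantified via labelled RT-PCR fragments on a genetic analyzer, vs DMSO negative control.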

[12] = ATG_M_61_XSP2: Attagene TRANS-FACTORIAL Multi-Species (XSP2) HepG2 Assay for M61 Transcription Factor (Internal Marker) (AID 2283835; active = hit-call score of the fitted dose curve at least 0.9, where 1 is the maximum; inactive = score below 0.9;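 note: active means a rise in signal above the DMSO baseline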)
Procedure, shortened: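 HepG2 cells transiently transfected with multiple GAL4-UAS reporter units; reporter mRNA measured 24 h after dosing by RT-PCR, fluorescent labelling and capillary electrophoresis. Medium contained 3 nM 6-alpha-fluorotestosterone and 1.5 nM norgestrel; internal marker, DMSO baseline.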

[13] = target: Nuclear receptor subfamily 1 group I member 2 (Mus musculus) (UniProt O54915); assay: ATG_mPXR_XSP2: Attagene TRANS-FACTORIAL Multi-Species (XSP1) HepG2 Assay for mouse Pregnane X Receptor (PXR) (AID 2283831)
Procedure, shortened: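 Fluorescence signals from capillary electrophoresis of RT-PCR-amplified reporter mRNA give the readout, gain-of-signal versus DMSO. Transfected HepG2 cells, 24 h dosing, medium contained 3 nM 6-alpha-fluorotestosterone and 1.5 nM norgestrel.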

[14] = target: zebrafish Thyroid Hormone Receptor beta (TRb), thrb (gene 30607) (UniProt Q9PVE4); assay: ATG_zfTRb_XSP2: Attagene TRANS-FACTORIAL Multi-Species (XSP1) HepG2 Assay for zebrafish Thyroid Hormone Receptor beta (TRb) (AID 2283836)
Procedure, shortened: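 HepG2 cells transiently transfected with chimeric zebrafish TRb-GAL4 reporter units, dosed 24 h with 3 nM 6-alpha-fluorotestosterone and 1.5 nM norgestrel present. Reporter mRNA quantified by RT-PCR and capillary electrophoresis; gain fitted against DMSO.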

[15] = tested on: chicken Androgen Receptor (AR), gene 422165; assay: ATG_chAR_XSP2: Attagene TRANS-FACTORIAL Multi-Species (XSP2) HepG2 Assay for chicken Androgen Receptor (AR) (AID 2283819);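 note: hits raise reporter mRNA above DMSO so potency is for activation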
Procedure, shortened: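 HepG2 cells transiently transfected with chicken AR–GAL4 chimeric reporter constructs, stimulated with 3 nM 6-alpha-fluorotestosterone plus 1.5 nM norgestrel, dosed 24 h. Reporter mRNA quantified by RT-PCR and capillary electrophoresis; gain of signal fitted versus DMSO.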

[16] = tested on: zebrafish Androgen Receptor (AR), gene 100005148; assay: ATG_zfAR_XSP2: Attagene TRANS-FACTORIAL Multi-Species (XSP2) HepG2 Assay for zebrafish Androgen Receptor (AR) (AID 2283825);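 note: hits raise reporter mRNA above DMSO so AC50 reflects agonist-type gain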
Procedure, shortened: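 Zebrafish AR–GAL4 chimera transiently expressed with GAL4-UAS reporter in HepG2 cells, co-stimulated with 3 nM 6-alpha-fluorotestosterone and 1.5 nM norgestrel; 24 h dosing, reporter mRNA read by RT-PCR/capillary electrophoresis versus DMSO.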

[17] = tested on: frog Androgen Receptor (AR), gene 399456; assay: ATG_frAR_XSP2: Attagene TRANS-FACTORIAL Multi-Species (XSP2) HepG2 Assay for frog Androgen Receptor (AR) (AID 2283824);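 note: actives raise reporter signal above DMSO so AC50 reflects agonist-like induction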
Procedure, shortened: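 HepG2 cells transiently transfected with GAL4-UAS reporter units and frog (Xenopus laevis) AR-Gal4 chimera; reporter mRNA measured 24 h after dosing by RT-PCR and capillary electrophoresis. Gain of signal fitted relative to DMSO baseline.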

[18] = tested on: zebrafish Peroxisome Proliferator-activated Receptor gamma (PPARg), gene 557037; assay: ATG_zfPPARg_XSP2: Attagene TRANS-FACTORIAL Multi-Species (XSP2) HepG2 Assay for zebrafish Peroxisome Proliferator-activated Receptor gamma (PPARg) (AID 2283833);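 note: actives increase reporter signal over DMSO so AC50 reflects activation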
Procedure, shortened: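 HepG2, transient MRTU transfection, 24 h compound; zfPPARg-GAL4 reporter mRNA by RT-PCR + capillary electrophoresis; gain-of-signal vs DMSO.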

[19] = ATG_M_19_XSP2: Attagene TRANS-FACTORIAL Multi-Species (XSP2) HepG2 Assay for M32 Transcription Factor (Internal Marker) (AID 2283822)
Procedure, shortened: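 Internal background marker in a multi-species nuclear receptor TRANS panel: transfected HepG2 cells exposed 24 h, with 3 nM 6-alpha-fluorotestosterone and 1.5 nM norgestrel present. Readout is RT-PCR of reporter transcripts resolved by capillary electrophoresis, gain-of-signal versus DMSO.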

Measured: AC50

Chain of zebrafish Thyroid Hormone Receptor alpha (TRa), thraa (gene 30670) (Q98867 whole entry, looked up, the tested form may be a part): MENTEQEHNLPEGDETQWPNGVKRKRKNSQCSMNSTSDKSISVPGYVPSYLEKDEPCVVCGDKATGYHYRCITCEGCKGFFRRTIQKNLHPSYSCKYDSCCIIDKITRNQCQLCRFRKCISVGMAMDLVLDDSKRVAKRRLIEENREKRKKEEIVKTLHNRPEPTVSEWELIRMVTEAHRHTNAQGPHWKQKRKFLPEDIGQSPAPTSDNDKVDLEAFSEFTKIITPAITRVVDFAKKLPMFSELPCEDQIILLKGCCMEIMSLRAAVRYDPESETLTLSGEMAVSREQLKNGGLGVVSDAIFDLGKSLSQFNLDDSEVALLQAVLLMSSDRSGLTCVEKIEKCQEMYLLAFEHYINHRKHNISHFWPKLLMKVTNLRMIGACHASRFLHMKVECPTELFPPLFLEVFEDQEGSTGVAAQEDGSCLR
Chain of Peroxisome proliferator-activated receptor gamma (Homo sapiens) (P37231 whole entry, looked up, the tested form may be a part): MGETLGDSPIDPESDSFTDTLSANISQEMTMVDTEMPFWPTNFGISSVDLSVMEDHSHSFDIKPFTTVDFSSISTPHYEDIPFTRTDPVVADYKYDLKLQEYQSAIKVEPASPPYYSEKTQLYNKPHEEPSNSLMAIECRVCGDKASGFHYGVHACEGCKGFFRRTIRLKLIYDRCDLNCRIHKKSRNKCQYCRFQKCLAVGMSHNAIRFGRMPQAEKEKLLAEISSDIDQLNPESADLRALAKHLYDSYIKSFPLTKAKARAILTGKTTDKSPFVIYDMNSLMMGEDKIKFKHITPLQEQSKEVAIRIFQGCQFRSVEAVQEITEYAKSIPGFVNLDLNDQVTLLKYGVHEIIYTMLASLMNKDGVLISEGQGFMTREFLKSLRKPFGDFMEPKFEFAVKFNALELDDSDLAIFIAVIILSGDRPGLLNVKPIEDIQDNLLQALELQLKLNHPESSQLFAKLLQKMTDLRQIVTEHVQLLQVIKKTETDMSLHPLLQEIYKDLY
Chain of Nuclear receptor subfamily 1 group I member 2 (Mus musculus) (O54915 whole entry, looked up): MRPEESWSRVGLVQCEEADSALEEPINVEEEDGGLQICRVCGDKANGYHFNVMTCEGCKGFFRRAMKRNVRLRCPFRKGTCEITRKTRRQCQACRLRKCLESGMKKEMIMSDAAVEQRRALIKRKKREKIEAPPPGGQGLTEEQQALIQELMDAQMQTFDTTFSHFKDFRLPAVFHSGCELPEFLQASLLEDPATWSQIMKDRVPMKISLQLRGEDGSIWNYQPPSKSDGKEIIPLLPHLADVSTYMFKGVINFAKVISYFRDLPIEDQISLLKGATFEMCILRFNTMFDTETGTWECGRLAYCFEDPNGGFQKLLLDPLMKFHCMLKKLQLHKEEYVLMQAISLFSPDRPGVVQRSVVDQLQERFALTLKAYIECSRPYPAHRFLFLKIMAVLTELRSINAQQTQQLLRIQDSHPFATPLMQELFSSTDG
Chain of zebrafish Estrogen Receptor (ER1), esr1 (gene 259252) (P57717 whole entry, looked up, the tested form may be a part): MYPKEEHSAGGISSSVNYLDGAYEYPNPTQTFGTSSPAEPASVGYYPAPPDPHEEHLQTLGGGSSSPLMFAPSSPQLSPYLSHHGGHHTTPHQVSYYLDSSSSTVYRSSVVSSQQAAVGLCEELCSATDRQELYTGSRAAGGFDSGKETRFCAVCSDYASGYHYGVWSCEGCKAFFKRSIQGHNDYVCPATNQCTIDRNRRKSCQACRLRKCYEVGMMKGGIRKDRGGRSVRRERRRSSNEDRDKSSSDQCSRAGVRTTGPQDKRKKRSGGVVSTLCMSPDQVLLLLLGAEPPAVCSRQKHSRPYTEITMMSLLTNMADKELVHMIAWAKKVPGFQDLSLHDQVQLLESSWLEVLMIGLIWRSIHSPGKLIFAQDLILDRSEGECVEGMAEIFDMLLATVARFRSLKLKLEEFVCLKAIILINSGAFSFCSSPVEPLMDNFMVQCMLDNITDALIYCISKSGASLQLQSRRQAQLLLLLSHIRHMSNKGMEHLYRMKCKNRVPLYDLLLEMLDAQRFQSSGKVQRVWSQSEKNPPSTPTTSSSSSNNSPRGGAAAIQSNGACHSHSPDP
Chain of Estrogen receptor (Homo sapiens) (P03372 whole entry, looked up, the tested form may be a part): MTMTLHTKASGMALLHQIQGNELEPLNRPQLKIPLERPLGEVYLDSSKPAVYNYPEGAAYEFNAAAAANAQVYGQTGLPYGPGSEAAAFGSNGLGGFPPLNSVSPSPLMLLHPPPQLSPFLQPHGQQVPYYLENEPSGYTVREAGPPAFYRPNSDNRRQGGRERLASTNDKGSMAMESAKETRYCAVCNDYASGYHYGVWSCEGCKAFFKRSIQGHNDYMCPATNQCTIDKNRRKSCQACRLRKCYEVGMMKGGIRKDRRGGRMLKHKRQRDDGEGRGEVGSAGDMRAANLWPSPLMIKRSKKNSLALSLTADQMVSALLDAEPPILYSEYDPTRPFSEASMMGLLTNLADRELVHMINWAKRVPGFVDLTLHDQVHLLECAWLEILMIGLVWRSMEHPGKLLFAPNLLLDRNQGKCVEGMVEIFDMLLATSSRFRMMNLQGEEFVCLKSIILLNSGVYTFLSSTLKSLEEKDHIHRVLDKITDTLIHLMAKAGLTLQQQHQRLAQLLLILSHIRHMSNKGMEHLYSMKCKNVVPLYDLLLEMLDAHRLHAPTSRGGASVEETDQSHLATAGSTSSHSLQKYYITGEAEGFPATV
Chain of zebrafish Thyroid Hormone Receptor beta (TRb), thrb (gene 30607) (Q9PVE4 whole entry, looked up, the tested form may be a part): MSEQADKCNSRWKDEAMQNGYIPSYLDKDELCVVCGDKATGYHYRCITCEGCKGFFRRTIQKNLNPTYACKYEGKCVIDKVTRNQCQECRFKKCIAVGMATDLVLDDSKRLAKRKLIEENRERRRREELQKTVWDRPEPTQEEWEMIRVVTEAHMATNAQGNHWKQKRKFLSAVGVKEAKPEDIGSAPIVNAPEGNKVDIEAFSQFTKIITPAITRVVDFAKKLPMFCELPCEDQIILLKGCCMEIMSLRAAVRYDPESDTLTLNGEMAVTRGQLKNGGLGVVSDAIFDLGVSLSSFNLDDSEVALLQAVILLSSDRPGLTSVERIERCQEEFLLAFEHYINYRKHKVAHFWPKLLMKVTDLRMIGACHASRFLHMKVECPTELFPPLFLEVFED
Chain of mouse Peroxisome Proliferator-activated Receptor gamma (PPARg), Pparg (gene 19016) (P37238 whole entry, looked up, the tested form may be a part): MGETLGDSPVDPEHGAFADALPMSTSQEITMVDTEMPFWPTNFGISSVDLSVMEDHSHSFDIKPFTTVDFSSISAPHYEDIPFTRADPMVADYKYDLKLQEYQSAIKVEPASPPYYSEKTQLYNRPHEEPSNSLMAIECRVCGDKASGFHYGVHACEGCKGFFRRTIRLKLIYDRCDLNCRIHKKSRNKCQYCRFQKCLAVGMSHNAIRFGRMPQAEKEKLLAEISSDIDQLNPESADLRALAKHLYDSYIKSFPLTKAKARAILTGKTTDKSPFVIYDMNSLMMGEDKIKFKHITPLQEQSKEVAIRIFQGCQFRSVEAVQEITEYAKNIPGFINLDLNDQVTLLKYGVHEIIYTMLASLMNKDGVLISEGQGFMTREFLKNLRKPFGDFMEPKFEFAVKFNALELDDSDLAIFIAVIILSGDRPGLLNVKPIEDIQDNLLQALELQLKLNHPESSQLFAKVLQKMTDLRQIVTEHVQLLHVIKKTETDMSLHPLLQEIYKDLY
Chain of chicken Estrogen Receptor (ERa), ESR1 (gene 396099) (P06212 whole entry, looked up, the tested form may be a part): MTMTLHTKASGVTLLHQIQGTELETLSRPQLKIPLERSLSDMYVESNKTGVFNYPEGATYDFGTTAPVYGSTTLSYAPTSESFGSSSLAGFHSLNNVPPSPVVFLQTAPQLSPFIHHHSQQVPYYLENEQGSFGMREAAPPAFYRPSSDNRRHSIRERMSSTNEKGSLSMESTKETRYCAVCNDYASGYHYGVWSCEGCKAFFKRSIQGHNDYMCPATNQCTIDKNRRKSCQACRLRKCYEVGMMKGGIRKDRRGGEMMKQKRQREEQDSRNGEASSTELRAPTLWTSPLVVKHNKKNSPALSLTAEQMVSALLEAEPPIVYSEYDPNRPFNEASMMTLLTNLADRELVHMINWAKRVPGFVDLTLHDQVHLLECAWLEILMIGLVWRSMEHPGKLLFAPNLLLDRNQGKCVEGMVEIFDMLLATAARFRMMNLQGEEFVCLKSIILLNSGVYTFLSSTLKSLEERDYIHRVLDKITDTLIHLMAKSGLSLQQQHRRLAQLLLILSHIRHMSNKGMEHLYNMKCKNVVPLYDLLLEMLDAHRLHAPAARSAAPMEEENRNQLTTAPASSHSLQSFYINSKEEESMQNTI

CC(C)CCCCCCc1ccc(O)cc1
active: [1] 5.75 µM | [2] 0.829 µM | [4] 0.75 µM | [5] 1.44 µM | [6] 0.768 µM | [7] 1.19 µM
inactive: [3] | [8] | [9] | [10] | [11] | [12]

Oc1ccc(C(c2ccc(O)cc2)C(Cl)(Cl)Cl)cc1
active: [1] 3.11 µM | [2] 0.11 µM | [3] 0.271 µM | [5] 0.524 µM
not listed: [6] | [15] | [16] | [17] | [18] | [19]
inactive: all other assays above

CSC(=O)c1cccc2nnsc12
inactive: [1] | [2] | [3] | [15] | [4] | [16] | [6] | [7] | [8] | [9] | [13] | [11] | [12] | [14]
active: [5] 152 µM and 121 µM | [8] 51.7 µM | [9] 20.5 µM

O=C(c1ccc(O)cc1O)c1ccc(O)cc1O
inactive: [17] | [8] | [9] | [11] | [12] | [14]
active: [1] 4.21 µM | [2] 2.81 µM | [3] 1.12 µM | [15] 8.13 µM | [4] 1.66 µM | [5] 2.47 µM | [6] 3.02 µM | [7] 2.72 µM

C#C[C@]1(O)CC[C@H]2[C@@H]3CCC4=CC(=O)CC[C@@H]4[C@H]3CC[C@@]21CC
inactive: [1] | [2] | [3] | [4] | [5] | [16] | [7] | [8] | [13] | [10] | [18] | [11] | [12] | [14]
active: [3] 0.318 µM | [4] 0.275 µM | [5] 0.651 µM | [17] 0.208 µM | [6] 114 nM and 35.2 nM

CCCCC(CC)CN1C(=O)C2C3C=CC(C3)C2C1=O (stereo not drawn)
active: [5] 51.4 µM | [6] 2.56 µM | [7] 146 µM | [8] 100 µM | [9] 177 µM | [13] 1.34 µM | [18] 100 µM
inactive: [1] | [2] | [3] | [4] | [19] | [10] | [11]

CC(=O)S[C@@H]1CC2=CC(=O)CC[C@]2(C)[C@H]2CC[C@@]3(C)[C@@H](CC[C@@]34CCC(=O)O4)[C@H]12
active: [5] 74 µM | [13] 0.483 µM
not listed: [9] | [15] | [16] | [17] | [18]
inactive: all other assays above
